Data: PubChem BioAssay (NCATS)
Values without a mark were called inactive. Inconclusive results are not listed. Where a call stands in place of a potency, no number is given. The source made the active and inactive calls. Calls follow the shape of the dose curve; as a rule, active = well fitted curve in the direction sought with a large enough effect; inconclusive = small, poorly fitted or top-dose-only effect, or another doubt; inactive = no such curve, though single readings can be large or run the other way.

What was measured:
[1] = target: T1, Hexokinase-4 (Homo sapiens) + Glucokinase regulatory protein (Homo sapiens) (UniProt P35557+Q14397); assay: qHTS assay for inhibitors of recombinant human GCK-GKRP interaction: ADP-Glo assay (AID 743206); settings: ADP-Glo luminescence, 60 min, 0% = vehicle-only wells with enzyme present; series mostly up to 76.9 µM
T1 sequence (P35557 whole entry, looked up): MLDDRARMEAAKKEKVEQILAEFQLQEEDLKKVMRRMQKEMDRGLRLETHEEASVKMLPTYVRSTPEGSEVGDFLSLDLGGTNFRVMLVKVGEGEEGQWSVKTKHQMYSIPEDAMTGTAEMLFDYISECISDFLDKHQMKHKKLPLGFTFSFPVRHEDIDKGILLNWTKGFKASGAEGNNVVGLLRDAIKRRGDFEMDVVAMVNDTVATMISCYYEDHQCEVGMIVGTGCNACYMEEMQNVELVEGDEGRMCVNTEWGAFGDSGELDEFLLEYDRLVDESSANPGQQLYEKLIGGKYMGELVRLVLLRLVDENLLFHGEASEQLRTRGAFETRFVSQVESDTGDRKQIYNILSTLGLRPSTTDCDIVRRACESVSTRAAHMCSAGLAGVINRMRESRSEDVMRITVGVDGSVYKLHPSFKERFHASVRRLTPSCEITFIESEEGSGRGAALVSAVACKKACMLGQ
T1 sequence (Q14397 whole entry, looked up): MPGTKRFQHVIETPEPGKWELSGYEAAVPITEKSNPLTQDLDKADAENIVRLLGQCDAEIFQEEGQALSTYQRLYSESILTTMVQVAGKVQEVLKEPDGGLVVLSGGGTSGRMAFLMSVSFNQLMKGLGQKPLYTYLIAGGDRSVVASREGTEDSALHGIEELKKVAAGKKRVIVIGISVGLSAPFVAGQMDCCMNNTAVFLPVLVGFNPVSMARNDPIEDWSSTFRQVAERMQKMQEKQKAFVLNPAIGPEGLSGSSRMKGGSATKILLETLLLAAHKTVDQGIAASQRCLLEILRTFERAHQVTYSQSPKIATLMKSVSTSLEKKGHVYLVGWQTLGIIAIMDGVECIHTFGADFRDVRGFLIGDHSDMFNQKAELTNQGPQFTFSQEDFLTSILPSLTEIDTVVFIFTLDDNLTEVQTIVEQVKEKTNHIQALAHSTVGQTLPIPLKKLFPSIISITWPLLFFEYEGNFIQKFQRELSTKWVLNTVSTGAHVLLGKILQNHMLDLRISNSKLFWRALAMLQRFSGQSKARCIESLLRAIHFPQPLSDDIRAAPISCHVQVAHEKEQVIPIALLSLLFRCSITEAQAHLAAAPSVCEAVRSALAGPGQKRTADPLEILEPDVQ
Procedure, shortened: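 GST-GCK and FLAG-GKRP (15 nM each in the dispensed mix, with 2 uM S6P) react with 0.4 mM ATP and 5 mM glucose (final) in Hepes pH 7.6 for 60 min at room temperature. ADP is measured by ADP-Glo luminescence.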

[2] = target: T1, Hexokinase-4 (Homo sapiens) + Glucokinase regulatory protein (Homo sapiens); assay: qHTS assay for inhibitors of recombinant human GCK-GKRP interaction: HTRF assay (AID 743207); settings: recombinant GCK-GKRP HTRF binding, 60 min; series mostly up to 57.5 µM
Procedure, shortened: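 GST-GCK and FLAG-GKRP (5 nM each) were combined with 2 uM S6P in pH 7.1 Hepes/MgCl2/KCl/DTT buffer, then compound and anti-FLAG XL665/anti-GST K antibodies were added. After 60 min at room temperature, HTRF 665/615 nm emission was read.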

[3] = qHTS Assay for Identifying Gametocytocidal Compounds (AID 743244); also: potency is read from the fitted curve at half-maximal effect;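 as to max response: actives lower the fluorescent signal which means gametocytes are killed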; settings: P. falciparum 3D7 stage III-V gametocytes, alamarBlue, 72 h; max response: stronger effect = lower value
Procedure, shortened: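 A resazurin-based viability read-out was applied to mature P. falciparum gametocytes: 72 h compound treatment, then 24 h dye incubation, with falling fluorescence signalling gametocytocidal effect.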

[4] = target: T1, Hexokinase-4 (Homo sapiens) + Glucokinase regulatory protein (Homo sapiens); assay: qHTS assay for inhibitors of recombinant human GCK-GKRP interaction: Diaphorase-coupled assay (AID 743205); settings: G6PDH/diaphorase resorufin fluorescence; series mostly up to 57.5 µM
Procedure, shortened: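 GST-GCK (10 nM) with FLAG-GKRP (10 nM), 5 mM glucose and 0.4 mM ATP in pH 7.6 Hepes; compounds preincubated 20 min with substrate. G6PDH/diaphorase coupling converts resazurin to resorufin, read kinetically (ex 525/em 590 nm) for 30 min.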

SMILES | outcome [1] | outcome [2] | max response [3] [%] | Potency [4] | Potency [3]
CCCN1CC[C@@H]2c3cc(O)ccc3CC[C@@H]21 | inactive | inactive | 20.4 | – | –
N[C@@]1(C(=O)O)CC[C@@H](C(=O)O)C1 | – | inactive | 13.5 | inactive | –
C[N+]1(C)C2CCC1CC(OC(=O)c1c[nH]c3ccccc13)C2 (configuration not stated) | inactive | inactive | -2.89 | – | –
C=CCN1CCC23c4c5ccc(O)c4O[C@H]2C(=O)CC[C@@]3(O)C1C5 (some centres not stated) | inactive | inactive | 7.07 | – | –
NC(=O)COc1c(F)cc(SCCNS(=O)(=O)c2ccccc2)cc1F | – | inactive | 9.54 | inactive | –
CC1(C(=O)O)C2CCC(O2)C1(C)C(=O)O (configuration not stated) | inactive | inactive | -9.57 | – | –
CC(N)Cc1c[nH]c2ccc(OCc3cccs3)cc12 (configuration not stated) | – | inactive | – | inactive | 1.41 µM (active)
C[N+]1(C)CCc2cc3c(cc2[C@H]1[C@@H]1OC(=O)c2c1ccc1c2OCO1)OCO3 | – | inactive | 19.2 | inactive | –
C[N+](C)(C)CC#CCN1CCCC1=O | inactive | inactive | -2.31 | – | –
CC(Cc1ccc(OCC(=O)O)cc1)NCC(O)c1cccc(Cl)c1 (configuration not stated) | inactive | inactive | 16.8 | – | –
C[C@@H]1O[C@H](C[N+](C)(C)C)CS1 | inactive | inactive | 20.1 | – | –
O=c1c2ccccc2[se]n1-c1ccccc1 | inactive | inactive | – | – | –
C=CCN1CCc2cccc3c2[C@H]1Cc1ccc(O)c(O)c1-3 | inactive | inactive | – | – | 1.12 µM (active)
Clc1cc(I)cc(Cl)c1NC1=NCCN1 | inactive | inactive | 44.8 | – | –
CN1C2CCC1CC(OC(c1ccccc1)c1ccccc1N)C2 (configuration not stated) | inactive | inactive | 17.7 | – | –
Cc1[nH]c2ccc(O)cc2c1CCN | inactive | inactive | – | – | –
CCCCCCCCCCCCCC(=O)O[C@@H]1[C@@H](C)[C@@]2(O)[C@@H](C=C(CO)C[C@@]3(O)C(=O)C(C)=C[C@@H]23)C2C(C)(C)[C@@]21OC(C)=O (some centres not stated) | – | inactive | -2.77 | inactive | –
NCCCP(=O)(O)O | inactive | inactive | – | – | –
c1ccc2c(c1)[I+]c1ccccc1-2 | inactive | inactive | – | – | 0.166 µM (active)
COc1ccc2c(c1O)-c1cccc3c1[C@@H](C2)N(C)CC3 | inactive | inactive | 27.6 | – | –
C[C@@H]1O[C@@H](O[C@H]2C[C@@H](O)[C@]3(CO)[C@@H]4C(CC[C@]3(O)C2)[C@@]2(O)CC[C@H]([C@@H]3COC(=O)C3)[C@@]2(C)C[C@H]4O)[C@H](O)[C@H](O)[C@H]1O (some centres not stated) | – | inactive | 22.5 | inactive | –
NNC(=O)c1ccc(O)cc1 | – | inactive | 7.91 | inactive | –
CC(N)Cc1c[nH]c2ccc(O)cc12 (configuration not stated) | inactive | inactive | 20.7 | – | –
NC(N)=Nc1ccc2[nH]c3c(c2c1)C[C@@]1(O)[C@H]2Cc4ccc(O)c5c4[C@@]1(CCN2CC1CC1)[C@H]3O5 | inactive | inactive | – | – | –
CCCN(CCC)CCc1ccc(O)c(O)c1 | inactive | inactive | – | – | –
CC(C)NP(=O)(NC(C)C)OP(=O)(NC(C)C)NC(C)C | – | inactive | 7.64 | inactive | –
CCNC(=O)[C@H]1O[C@@H](n2cnc3c(N)ncnc32)[C@H](O)[C@@H]1O | – | inactive | -1.58 | inactive | –
NCC(O)c1cc(O)c(O)cc1F (configuration not stated) | – | inactive | 20.1 | inactive | –
CCCN1CCc2cc(O)cc3c2[C@H]1Cc1ccc(O)c(O)c1-3 | inactive | inactive | – | – | 2.51 µM (active)
